# The full list was thinned out, with hits kept by preference.
# Dicer inh: human Dicer pre-microRNA cleavage inhibition; cat-ELCCA pre-miR-21 Dicer processing, chemiluminescence; active compounds read high; z-score at 25 µM; actives 6% (n = 47,000); AID 1347074; in the data active = z-score above about 3, passing the limit was not always enough;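 also: higher signal means more uncleaved substrate so more Dicer inhibition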
# Numbers stand for hits; . = inactive.
SMILES,Dicer inh
NC(=S)c1cc(C(F)(F)F)cc(C(F)(F)F)c1,.
COc1ccc(C(Nc2ccccn2)c2ccc3ccc(C)nc3c2O)cc1 (configuration not stated),.
Cc1cc(=O)n(-c2ccc(Cl)c(Cl)c2)[nH]1,.
Cc1cc(C)c(S(=O)(=O)N(C(=O)c2ccncc2)c2ccc3oc(=O)sc3c2)cc1C,5
CCOC(=O)N/N=C/c1ccc(N(C)CCC#N)cc1,.
O=C(Nc1ccc(OCc2ccccc2)cc1)N1CCCc2ccccc21,.
ONC(=Nc1ccc(Cl)c(Cl)c1)c1ccccc1,.
Cc1ccc(-c2cc3nccc(-c4ccc5c(c4)N(C)C(=O)CO5)n3n2)cc1,.
O=C(Oc1ccc(F)cc1)c1cccs1,.
COc1ccc(Br)cc1CNc1cc(C)cc(C)c1,3.61
N#CC1=C2N=C(N)c3ccccc3N2C2=C(C(=O)CC(c3ccccc3)C2)C1c1ccc2c(c1)OCO2 (configuration not stated),3.4
Fc1cccc(Cl)c1CSc1nnc(-n2cccc2)s1,.
O=C(NC(Sc1ncccn1)C(=O)c1ccccc1)c1ccccc1 (configuration not stated),.
O=C(Nc1nccs1)C1COc2ccccc2O1 (configuration not stated),.
CC1=C(C(=O)OC(C)C)C(c2ccc(O)cc2)C2=C(CCCC2=O)N1 (configuration not stated),.
O=S(=O)(Oc1ccccc1)c1ccc2c(c1)Cc1cc(S(=O)(=O)Oc3ccccc3)ccc1-2,.
CC(C)c1c(O)nc(SCCN2CCOCC2)[nH]c1=O,.
O=C(Oc1ccc(Cl)cc1)c1cscc1Sc1ccc(Cl)cc1,.
CCN1C(=O)C2(/C(=C(/O)c3ccc(OC)cc3)C(=O)C(=O)N2CCOC)c2ccccc21 (configuration not stated),.
CCOc1ccc(C2c3c(oc4ccccc4c3=O)C(=O)N2c2ccccn2)cc1 (configuration not stated),.
CC(C)(C)c1cc2nc(C(F)(F)F)cc(Sc3ccc(Cl)cc3)n2n1,.
Nc1nnc(SCC(=O)Nc2nncs2)s1,3.11
CN1CCN(CC(=O)N2c3ccccc3C=Cc3ccccc32)CC1,7.01
COC(=O)C1C(=O)C2=C(CC1C)Nc1ccccc1NC2c1ccc2c(c1)OCO2 (configuration not stated),.
NCCc1nnc(SCc2ccccc2Cl)o1,.
SMILES,Dicer inh
CC(Oc1ccccc1-c1ccccc1)c1n[nH]c(=S)n1-c1ccccc1 (configuration not stated),3.3
O=C1CC(c2cccs2)CC2=C1C(c1cccc(O)c1)Nc1ccccc1N2 (configuration not stated),3.2
Cc1cc(O)c2c(c1)C(=O)c1cc(O)cc(O)c1C2=O,.
COc1ccc(C2C(C(=O)c3cccs3)=C(O)C(=O)N2CCCN(C)C)cc1 (configuration not stated),.
O=C1CC(c2nc3ccccc3[nH]2)CN1c1ccccc1 (configuration not stated),.
CN1CCN(CC(=O)N2CCc3ccccc32)CC1,.
N#Cc1nc(-c2ccccc2)oc1NCc1ccccc1,6.4
C=C1CC(C)OC(C(C)(C)COC(=O)NC2CCCCC2)C1 (configuration not stated),.
CN(C)c1ccc(/C=C/c2nc3n(n2)C=COc2ccccc2-3)cc1,6.06
CC(=O)Oc1ccc2occ(C(=O)c3ccc(Cl)cc3)c2c1,.
Cc1ccc(Br)cc1[N+](=O)[O-],.
O=C(CC1(O)C(=O)N(Cc2ccccc2Cl)c2ccccc21)c1ccc2c(c1)OCCO2 (configuration not stated),.
C1CN(c2nsnc2OCCOc2nsnc2N2CCOCC2)CCO1,.
CC(C)(C)n1nc(C2CC2)c(Br)c1NC(=O)c1ccccc1Cl,.
Cc1cccc(NS(=O)(=O)c2ccc3c4c(cccc24)C(=O)N3)c1C,.
CN(CCOC(=O)c1ccc(Cl)cc1)c1nc2cc(Cl)ccc2s1,.
Cc1cccc2[nH]c(SCc3ccccc3F)nc12,.
Cc1cc(C)nc(SCC(=O)c2ccc(F)cc2F)n1,3.7
Cc1ccc(C)c(Nc2n[nH]c(=S)s2)c1,4.6
O=C(Nc1[nH]c2cc([N+](=O)[O-])ccc2c1-c1ccccc1)c1cccs1,.
CCN(CC)CCn1c(NCc2ccncc2)nc2ccccc21,.
CCOC(=O)c1sc(SCc2ccc(Cl)cc2)c2c1CCCC2=O,.
Fc1ccc(C2=NN(c3ccccc3)C(c3ccc(F)cc3)C2)cc1 (configuration not stated),.
COc1ccc(C2c3c(oc4cc(C)c(C)cc4c3=O)C(=O)N2c2ccccn2)cc1 (configuration not stated),.
CS(=O)(=O)c1sc(NC(=O)Nc2ccc(Cl)cc2)c2c1C=CCC2,3.33
SMILES,Dicer inh
O=c1[nH]cc(N2CCOCC2)c(=O)[nH]1,.
CCCOc1ccc(C2c3c(oc4ccccc4c3=O)C(=O)N2c2nncs2)cc1OCC (configuration not stated),.
NC(=O)c1ccc([N+](=O)[O-])cc1C(N)=O,.
CCOC(=O)c1sc(SCC)c2c1CC(C)(C)CC2=O,.
O=C(Nc1ccc2c(c1)OCCO2)Nc1nnc(C2CC2)s1,.
Cc1ccc2ccc(C(Nc3ccccn3)c3ccccc3F)c(O)c2n1 (configuration not stated),.
CCOC(=O)c1c(NC(=O)c2ccc3c(c2)OCO3)sc(C(=O)NC2CCCC2)c1C,.
Cc1ccccc1-c1cc(=O)c2cc(Cl)ccc2o1,.
Fc1ccccc1-n1c(CCc2nc(-c3ccc(Cl)cc3)no2)n[nH]c1=S,.
COc1ccc(CNCc2cccnc2)c(OC)c1,.
COc1ccc(NC(=O)c2cc3nc(-c4ccco4)cc(C(F)(F)F)n3n2)cc1OC,.
CC(C)C(=O)NNc1nc2c(c(=O)n(C)c(=O)n2C)n1Cc1ccc(Cl)cc1,.
COC(=O)C1=C(C)NC2=C(C(=O)CC(c3ccc(OC)c(OC)c3)C2)C1c1ccc(OC)cc1OC (configuration not stated),.
O=C(NCC1NCCc2ccccc21)C1CCCCC1 (configuration not stated),.
COC(=O)c1ccc(N2C(=O)C3C4c5ccccc5C(C)(c5ccccc54)C3C2=O)cc1 (configuration not stated),.
Cc1onc(-c2c(F)cccc2Cl)c1C(=O)OCc1sccc1-n1cccc1,.
Cc1nn2c3c(cnc2c1-c1ccc(F)cc1)C(=O)CC(c1cccs1)C3 (configuration not stated),4.2
Cc1ccc2oc(=O)c(CCC(=O)O)nc2c1,.
CC1(C)CC(=O)C2=C(C1)Nc1ccccc1NC2c1cccs1 (configuration not stated),.
O=C1OC(/C=C/c2ccccc2)=NC/1=C/c1cccc2ccccc12,3.5
S=C(NNc1c(Cl)cncc1Cl)Nc1ccc(Cl)cc1Cl,6.7
CC1(C)C=Cc2cc(/C(N)=N/O)ccc2O1,.
Oc1ccc2ncccc2c1C(Nc1ccccn1)c1ccc(Cl)cc1 (configuration not stated),.
O=S(=O)(Nc1nc(SCc2ccc(Cl)cc2)n[nH]1)c1ccc(F)cc1,.
O=S(=O)(c1ccc(-c2ccc(S(=O)(=O)N3CCCC3)s2)s1)N1CCCC1,.
SMILES,Dicer inh
CC(C)NC(=O)Cn1nc(C(F)(F)F)c2c1CCCC2,.
COc1ccccc1OCC(O)Cn1c[n+](C)c2cc(C)c(C)cc21 (configuration not stated),.
Cc1ccc(-c2c3c(=O)n(C)c(=O)n(C)c3cn2C)cc1,.
CCCCc1c(C)c(C#N)c2nc3ccccc3n2c1-n1ccnc1C,8.35
CCOC(=O)C1(C)C=C(Nc2ccc(OC)cc2)C(=O)N1c1ccc(OC)cc1 (configuration not stated),.
FC(F)(F)c1cc(-c2ccccc2)n[nH]1,.
Nc1nc2ccccc2n1CCOc1ccc(Br)cc1,.
